Keap1-Nrf2 PPI = disrupts human Keap1 binding to Nrf2 peptide. Q14145. inhibition, % at 9.4 µM. 340,000 tested, 0.15% active. AID 504523. Keap1 Kelch-Nrf2 peptide fluorescence polarization, 1536-well; in the data active means inhibition above about 12%;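 further: human Keap1 Kelch domain with fluorescein labeled Nrf2 9mer peptide probe; higher means more block of Keap1 binding to Nrf2 peptide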
EBNA-1 inhibitor = blocks EBNA-1 binding to DNA | EBNA-1 DNA binding, fluorescence polarization | inhibition, % at 14.8 µM | 300,000 tested, 0.34% active; in the data active means inhibition above about 28%
ZTA DNA inh = blocks Epstein-Barr virus ZTA, an EBNA-1 counter-screen; inhibition, % at 11 µM; 320,000 tested, 0.15% active; ZTA-DNA binding, fluorescence polarization; P03206; in the data active means inhibition above about 33%
eLon inh = inhibitors of E. coli Lon protease; inhibition, % at 7.94 µM; AID 602123; 360,000 tested, 0.42% active; purified E. coli Lon protease, fluorescence polarization; in the data active means inhibition above about 13%, passing the limit was not always enough
Target sequence (P0A9M0 whole entry, looked up): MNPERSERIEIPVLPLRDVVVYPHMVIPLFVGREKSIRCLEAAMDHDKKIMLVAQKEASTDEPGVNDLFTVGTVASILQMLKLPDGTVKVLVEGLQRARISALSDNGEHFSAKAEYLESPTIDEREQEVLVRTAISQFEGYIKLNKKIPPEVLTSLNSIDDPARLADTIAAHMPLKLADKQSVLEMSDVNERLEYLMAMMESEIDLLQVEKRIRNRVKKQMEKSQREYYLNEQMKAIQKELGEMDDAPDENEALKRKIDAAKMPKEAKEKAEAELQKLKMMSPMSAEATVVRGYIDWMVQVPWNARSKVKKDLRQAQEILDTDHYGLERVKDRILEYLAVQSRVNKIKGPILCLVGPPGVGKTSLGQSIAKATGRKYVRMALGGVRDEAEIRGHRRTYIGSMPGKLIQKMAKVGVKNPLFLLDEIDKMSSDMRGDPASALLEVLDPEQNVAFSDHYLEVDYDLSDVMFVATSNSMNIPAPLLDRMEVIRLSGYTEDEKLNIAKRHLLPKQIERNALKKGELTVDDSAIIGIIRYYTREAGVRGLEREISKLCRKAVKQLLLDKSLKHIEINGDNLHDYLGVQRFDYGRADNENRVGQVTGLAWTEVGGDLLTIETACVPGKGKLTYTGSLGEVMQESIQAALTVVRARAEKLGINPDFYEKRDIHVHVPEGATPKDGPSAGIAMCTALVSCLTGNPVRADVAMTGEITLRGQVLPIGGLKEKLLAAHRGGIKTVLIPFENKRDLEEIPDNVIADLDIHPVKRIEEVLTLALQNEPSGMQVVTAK
C-LANA FP = inhibitors of KSHV LANA C-terminal domain DNA binding | 340,000 tested, 0.078% active | AID 504423 | MBP-C-LANA/FAM-LBS DNA binding, fluorescence polarization | inhibition, % at 9 µM;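 active means highest replicate inhibition at or above 60% at 9 µM, even if other replicates fall short; inactive means all replicates below 60% inhibition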
eLon confirm = E. coli Lon inhibition confirmation. shares compounds with eLon inh. purified E. coli Lon, fluorescence polarization. inhibition, % at 7.94 µM. 1,400 tested, 31% active. AID 602230; in the data active means inhibition above about 16%
A number is an active result; 0 = inactive; - = no result shown; + = active, no number. Sampled rows, rich in hits. Any-hit rate of the full collection: about 0.85%.

SMILES	Keap1-Nrf2 PPI	EBNA-1 inhibitor	ZTA DNA inh	eLon inh	C-LANA FP	eLon confirm
O=C1ON=C(c2ccccc2)/C1=C/c1cccnc1	0	-	-	17	0	0
CCc1ccc(NCc2cc3c(C)nn(-c4ccccc4)c3[nH]c2=O)cc1	0	0	0	0	0	-
Cn1nc([N+](=O)[O-])c(C(C#N)c2nc3ccccc3n2C)c(Cl)c1=O (centres undefined)	0	0	0	22	0	33
O=CNCCCc1nc2ccccc2n1CCc1ccccc1	0	-	-	18	0	0
O=[N+]([O-])c1ccc(Nc2ccccc2O)c2nonc12	0	-	-	29.5	0	28.6
CCc1nc2ccc(C(=O)N3CCN(S(=O)(=O)CC)CC3)cn2c1N(C)C(=O)c1cccc(OC)c1	-	-	-	0	-	-
Cc1cccc(NC(=O)CSc2ncnc3c2oc2ccccc23)c1	0	0	0	0	0	-
O=C(COC(=O)Cn1nnc2ccccc21)NC1CCCC1	0	0	0	0	0	-
CCN1CCN(C(=O)Cn2nc(C)c3sc4ccccc4c3c2=O)CC1	0	0	0	21	0	0
CCN(CC(=O)Nc1ccccc1C(F)(F)F)C(=O)CN1C(=O)NC2(CCCC2)C1=O	0	0	0	0	0	-
Oc1ccc(N2Cc3ccccc3C2)cc1	0	0	0	37.3	0	0
CC(C)(C)CC(=O)Nc1cc2c3c(c1)CCN3C(=O)CC2	0	0	0	0	0	-
O=C(Nc1cccc(Cl)c1)Nn1cnnc1	0	0	0	104	0	0
CCCCC[C@H](O)/C=C/C1C(=O)C=C[C@H]1C/C=C\CCCC(=O)OC (some centres undefined)	0	-	-	0	0	-
O=c1c2ccccc2sn1-c1nccs1	0	-	-	22	0	20
O=C(c1nc2ccccn2c1CN1CCCC(O)C1)N1CCN(C2CCCCC2)CC1 (centres undefined)	0	0	0	19	0	0
CC(C)CCn1nnnc1CN1CCN(c2ccccc2)CC1	0	0	0	17	0	0
COC(=O)[C@H](CC(C)C)NC(=O)Cn1cnc2c(SC)nc(N)nc21	0	-	-	12	0	0
COc1ccc(S(=O)(=O)NC(=O)C2(C)CCN2C(=O)C2CCCCC2)cc1OC (centres undefined)	-	-	-	0	-	-
CCc1nc2c(OCc3ccccc3C(=O)OC)cccn2c1N(C)C(=O)CC(C)C	-	-	-	0	-	-
Cc1nn(-c2ccccc2)c2[nH]c(=O)c(CNc3ccc4c(c3)OCCO4)cc12	0	0	0	21	0	44
Nc1c(Cl)cc(-c2[nH]c3cc(C(=O)NCCO)ccc3c(=O)c2O)cc1Cl	0	0	0	+	0	193
COC(=O)c1c(C(=O)OC)c2n(c1C)Cc1ccccc1C2	0	0	0	123	0	0
Cc1nc(SCC(=O)NC2CC2)c2c(C)c(C)sc2n1	0	0	0	0	0	-
CC(NS(=O)(=O)c1ccc2c(c1)c(=O)n(C)c(=O)n2C)C(=O)NC1CCCCC1 (centres undefined)	0	0	0	0	0	-
SMILES	Keap1-Nrf2 PPI	EBNA-1 inhibitor	ZTA DNA inh	eLon inh	C-LANA FP	eLon confirm
CC1(C)CC(=O)c2cnc(NCC3CCCO3)nc2C1 (centres undefined)	0	0	0	0	0	-
O=C(NC(Cc1c[nH]c2ccccc12)C(=O)O)OCC1c2ccccc2-c2ccccc21 (centres undefined)	-	-	-	0	-	-
COC(=O)C(C)Sc1nnc(Cc2cc(=O)[nH]c(=O)[nH]2)n1-c1ccc(Cl)cc1 (centres undefined)	0	0	0	37.2	0	0
Cc1cccc(C)c1OCc1cc(C(=O)N2CCC(c3ccccc3)CC2)no1	0	0	0	21	0	17
N#CC(C(O)c1ccccc1)N1CCOCC1 (centres undefined)	-	-	-	0	-	-
COc1ccc2nc3n(c(=O)c2c1)-c1ncccc1C(=O)NC3Cc1ccccc1 (centres undefined)	-	-	-	0	-	-
O=C1Nc2ccccc2/C1=C/c1cccnc1	0	0	0	0	0	-
CCn1c2ccc(F)cc2c2nnc(NN)nc21	0	0	0	0	0	-
COc1cc2c(C#N)c(N3CCc4ccccc4C3)nc(N)c2c(N)n1	0	0	0	55.7	0	0
CC(C)c1ccc(Nc2c([N+](=O)[O-])c(=O)n(C)c3ccccc23)cc1	0	0	0	0	0	-
O=C(CC12CC3CC(CC(C3)C1)C2)NC1CC1	0	0	0	0	0	-
COc1ccccc1Nc1nc(N)nc(CSC(=S)N2CCCCC2)n1	0	0	0	0	0	-
NC(=S)N/N=C/c1coc2ccc(Cl)cc2c1=O	0	0	0	13.1	0	23.8
O=C(CSc1ccc2c(c1)OCCO2)N1CCN(c2ccccc2)CC1	0	-	0	0	0	-
O=C(Nc1ccc(Cl)c(Cl)c1)c1ccc(Cn2c(=O)[nH]c3ccsc3c2=O)cc1	0	0	0	27	0	0
C=CCOC(=O)C1=C[C@@H](c2csc3ccccc23)C[C@@H](OCc2ccc(CO)cc2)O1	0	0	0	0	0	-
CC(=O)Nc1ccc(S(=O)(=O)Nc2nnc(C)s2)cc1	-	-	-	0	-	-
CCN(CC)C(=O)CSc1nnc(COc2ccc(OC)cc2)n1N	0	0	0	0	0	-
CC1CC=C2C(C#N)=C(N)C(C#N)(C#N)C(c3cccs3)C2C1 (centres undefined)	0	0	0	42	0	16
COc1ccccc1N1CCN(C2CCCCC2NS(=O)(=O)c2ccc(Cl)cc2)CC1 (centres undefined)	0	0	0	25	0	0
CC(=O)N1C[C@H]2CON(C)[C@H]2C[C@H]1c1ccccc1	-	-	-	0	-	-
COc1ccc([N+](=O)[O-])cc1NC(=O)C(C)c1ccccc1 (centres undefined)	0	0	0	22	0	0
COc1ccc(C(=O)COC(=O)CNC(=O)c2ccc(Cl)cc2Cl)c(OC)c1	0	0	0	0	0	-
CNC(=S)NNC(=O)c1sccc1OCc1ccc(C)cc1	0	0	0	0	0	-
O=C(Nc1ccccc1)c1cccc(N2C(=O)C3C4C=CC(C5CC45)C3C2=O)c1 (centres undefined)	0	0	0	0	0	-
SMILES	Keap1-Nrf2 PPI	EBNA-1 inhibitor	ZTA DNA inh	eLon inh	C-LANA FP	eLon confirm
COc1ccc(OC)c(-c2cc(C(=O)Nc3c(C)nn(Cc4ccccc4)c3C)no2)c1	0	0	0	0	0	-
Cc1ccc(N(CC(=O)N2CCCC2)S(C)(=O)=O)c(C)c1	0	0	0	35.8	0	0
CCOC(=O)C(C)Sc1nnc(Cc2cc(=O)[nH]c(=O)[nH]2)n1-c1ccc(OCC)cc1 (centres undefined)	0	0	0	0	0	-
COc1cc(C(O)c2nc(-c3cccc(C(C)C)c3)cs2)ccc1F (centres undefined)	-	-	-	0	-	-
CCOc1ccc(NC(=S)NC(=O)/C=C/c2ccco2)cc1	0	0	0	0	0	-
O=C(COC(=O)c1ccc2c(c1)C(=O)N(Cc1ccncc1)C2=O)Nc1cccc2ccccc12	0	0	0	0	0	-
Cc1cc(C)c(C)c(S(=O)(=O)NCc2ccncc2)c1C	0	0	0	0	0	-

Assay outcomes from PubChem BioAssay.
